From PubChem BioAssay (NCI)
Compounds without any hit were thinned out: in the full panel of roughly 83,000, 20% have a hit.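 In brief: 96-well plates, 48 h treatment, single concentration, percent growth endpoint.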 Activity calls are given as the source filed them. Rule for the calls: active = growth percent below 10; inactive = the rest.

Columns and labels:
Experiment in all cases: NCI-60 one-dose screen, 48 h (100 = growth as untreated, 0 = no growth, -100 = all killed)
SK-MEL-2 melanoma = conditions: 10 µM
EKVX NSCLC = conditions: 10 µM unless noted
SN12C renal = conditions: 10 µM unless noted
UO-31 renal = conditions: 10 µM unless noted
TK-10 renal = conditions: 10 µM unless noted
ACHN renal = conditions: 10 µM unless noted
CAKI-1 renal = conditions: 10 µM unless noted
CCRF-CEM leukemia = conditions: 10 µM unless noted
SR leukemia = conditions: 10 µM unless noted
RPMI-8226 leukemia = conditions: 10 µM unless noted
OVCAR-8 ovarian = conditions: 10 µM unless noted
OVCAR-5 ovarian = conditions: 10 µM unless noted
OVCAR-4 ovarian = conditions: 10 µM unless noted
SK-OV-3 ovarian = conditions: 10 µM unless noted
IGROV1 ovarian = conditions: 10 µM unless noted
OVCAR-3 ovarian = conditions: 10 µM unless noted
NCI/ADR-RES ovarian = conditions: 10 µM unless noted
MOLT-4 leukemia = conditions: 10 µM unless noted
HS 578T breast = conditions: 10 µM
A498 renal = conditions: 10 µM unless noted

Measured: growth

COc1ccc2c(CCCc3ccc(Cl)cc3Cl)c3[n+](cc2c1OC)CCc1cc2c(cc1-3)OCO2
active: SK-MEL-2 melanoma -22.8% | SN12C renal -24.9% | TK-10 renal 0.636% | CCRF-CEM leukemia 5.42% | SR leukemia -38.6% | RPMI-8226 leukemia -24.5% | OVCAR-8 ovarian 0.597% | SK-OV-3 ovarian -8.36% | IGROV1 ovarian -8.37% | OVCAR-3 ovarian -48.4%
inactive: EKVX NSCLC 23.1% | UO-31 renal 25.4% | ACHN renal 21.9% | CAKI-1 renal 71.9% | OVCAR-5 ovarian 28.9% | OVCAR-4 ovarian 20.5% | NCI/ADR-RES ovarian 76.4%

Cc1ccsc1C(NC(=O)c1ccccc1)c1cc(Cl)c2cccnc2c1O (stereo not drawn)
inactive: SK-MEL-2 melanoma 12.6% | EKVX NSCLC 18.2% | SN12C renal 23.2% | TK-10 renal 27.6% | ACHN renal 10.8% | CAKI-1 renal 15.7% | MOLT-4 leukemia 14.6% | SR leukemia 13.2% | RPMI-8226 leukemia 13.8% | OVCAR-5 ovarian 46.9% | OVCAR-4 ovarian 32% | SK-OV-3 ovarian 16% | IGROV1 ovarian 13.1% | OVCAR-3 ovarian 18.8% | HS 578T breast 31.5%
active: UO-31 renal 2.22% | CCRF-CEM leukemia 9.96% | OVCAR-8 ovarian 8.81% | NCI/ADR-RES ovarian 7.05%

Nc1c(C(=O)c2ccccc2)sc2nc(-c3cccs3)cc(-c3cccs3)c12
inactive: SK-MEL-2 melanoma 40.9% | EKVX NSCLC 62.2% | SN12C renal 59.5% | UO-31 renal 60.5% | TK-10 renal 81.6% | ACHN renal 55.7% | CAKI-1 renal 50.5% | CCRF-CEM leukemia 40.1% | MOLT-4 leukemia 44.8% | SR leukemia 24.4% | RPMI-8226 leukemia 57.7% | OVCAR-8 ovarian 54.8% | OVCAR-5 ovarian 84.5% | OVCAR-4 ovarian 62.6% | SK-OV-3 ovarian 46% | IGROV1 ovarian 66.3% | OVCAR-3 ovarian 11.9% | HS 578T breast 53.4% | NCI/ADR-RES ovarian 24.4%

COc1ccc2c(CCCC(c3ccccc3)c3ccccc3)c3[n+](cc2c1OC)CCc1cc2c(cc1-3)OCO2
inactive: EKVX NSCLC 14.9% | ACHN renal 11.6% | CAKI-1 renal 57.7% | OVCAR-5 ovarian 31.8% | NCI/ADR-RES ovarian 71.7%
active: SK-MEL-2 melanoma -52.4% | SN12C renal -65.6% | UO-31 renal 5.46% | TK-10 renal -30.7% | CCRF-CEM leukemia 5.53% | MOLT-4 leukemia -20.5% | SR leukemia -35% | RPMI-8226 leukemia -38.8% | OVCAR-8 ovarian -47.6% | OVCAR-4 ovarian -81.3% | SK-OV-3 ovarian -13.4% | IGROV1 ovarian 5.13% | OVCAR-3 ovarian -74.6% | HS 578T breast -16.8%

CCN1/C(=C/C=C/c2n(-c3ccccc3)c3ccc(-c4nc5ccccc5s4)cc3[n+]2CC)N(c2ccccc2)c2ccc(-c3nc4ccccc4s3)cc21
inactive: CCRF-CEM leukemia 24.5% | MOLT-4 leukemia 16.5% | SR leukemia 15.5% | OVCAR-8 ovarian 10.6% | OVCAR-5 ovarian 31.4% | OVCAR-4 ovarian 24.7% | IGROV1 ovarian 14% | HS 578T breast 28.2% | NCI/ADR-RES ovarian 52.3%
active: SK-MEL-2 melanoma -23.5% | EKVX NSCLC 9.19% | SN12C renal -2.95% | UO-31 renal -7.26% | TK-10 renal -2.12% | ACHN renal -3.27% | A498 renal -12.7% | RPMI-8226 leukemia 8.29% | SK-OV-3 ovarian -4.86% | OVCAR-3 ovarian -0.0306%

CCCCCCCC(=O)SCC/C=C/[C@@H]1CC(=O)NCc2cc(ccn2)C2=N[C@@](C)(CS2)C(=O)N[C@@H](C(C)C)C(=O)O1
active: SK-MEL-2 melanoma -2.2% | UO-31 renal -10.5% | TK-10 renal -15.6% | ACHN renal -17.2% | CAKI-1 renal -54.4% | OVCAR-8 ovarian 6.26% | OVCAR-5 ovarian 2.85% | SK-OV-3 ovarian -22.6% | IGROV1 ovarian -8.98% | OVCAR-3 ovarian -22.9% | NCI/ADR-RES ovarian 4.18%
inactive: EKVX NSCLC 19.9% | SN12C renal 21.9% | CCRF-CEM leukemia 39% | MOLT-4 leukemia 12.8% | SR leukemia 14.3% | RPMI-8226 leukemia 13.6% | OVCAR-4 ovarian 10.9%

CCCCCCC1(/C=N/NC(N)=O)NC(=O)NC1=O (stereo not drawn)
inactive: SK-MEL-2 melanoma 98.8% | EKVX NSCLC 91.8% | SN12C renal 105% | UO-31 renal 87.2% | TK-10 renal 99.1% | ACHN renal 105% | CAKI-1 renal 91.7% | CCRF-CEM leukemia 102% | SR leukemia 102% | RPMI-8226 leukemia 111% | OVCAR-8 ovarian 105% | OVCAR-5 ovarian 89% | OVCAR-4 ovarian 98% | SK-OV-3 ovarian 83.2% | IGROV1 ovarian 105% | OVCAR-3 ovarian 111% | HS 578T breast 114% | NCI/ADR-RES ovarian 100%

CCc1cc2c(c3ccc(C(=O)CBr)cc13)CCCC2
inactive: SK-MEL-2 melanoma 96.9% | EKVX NSCLC 74.3% | SN12C renal 99.7% | UO-31 renal 81.4% | TK-10 renal 91.9% | ACHN renal 105% | A498 renal 102% | CCRF-CEM leukemia 114% | MOLT-4 leukemia 85.8% | SR leukemia 91.7% | RPMI-8226 leukemia 113% | OVCAR-8 ovarian 105% | OVCAR-5 ovarian 91.1% | OVCAR-4 ovarian 110% | SK-OV-3 ovarian 103% | IGROV1 ovarian 99.1% | OVCAR-3 ovarian 102% | HS 578T breast 98.8% | NCI/ADR-RES ovarian 93.5%

C=CCC(=O)N[C@H](/C=C/C(=O)O)Cc1ccc(-c2cc(Cl)cc(Cl)c2)cc1
inactive: SK-MEL-2 melanoma 101% | EKVX NSCLC 95.9% | SN12C renal 100% | UO-31 renal 81% | TK-10 renal 104% | ACHN renal 102% | CAKI-1 renal 86.3% | CCRF-CEM leukemia 102% | MOLT-4 leukemia 91.2% | SR leukemia 82% | RPMI-8226 leukemia 96.6% | OVCAR-8 ovarian 92.7% | OVCAR-5 ovarian 92% | OVCAR-4 ovarian 98.6% | SK-OV-3 ovarian 87.3% | IGROV1 ovarian 114% | OVCAR-3 ovarian 108% | HS 578T breast 97% | NCI/ADR-RES ovarian 107%

COc1ccc(CCCc2c3[n+](cc4c(OC)c(OC)ccc24)CCc2cc4c(cc2-3)OCO4)cc1
inactive: SK-MEL-2 melanoma 60.1% | EKVX NSCLC 78.3% | SN12C renal 69% | UO-31 renal 93.2% | TK-10 renal 66.4% | ACHN renal 96.2% | CAKI-1 renal 98.3% | CCRF-CEM leukemia 64.7% | MOLT-4 leukemia 76.8% | SR leukemia 37.6% | RPMI-8226 leukemia 20.5% | OVCAR-8 ovarian 48.1% | OVCAR-5 ovarian 86.6% | OVCAR-4 ovarian 54.5% | SK-OV-3 ovarian 77.5% | IGROV1 ovarian 53.9% | OVCAR-3 ovarian 30% | NCI/ADR-RES ovarian 93.7%

CC(C)=CCc1cc2c(cc1O)C1=C(C(=O)C3=C(NCCS3(=O)=O)C1=O)C(C=C(C)C)O2 (stereo not drawn)
inactive: SK-MEL-2 melanoma 19.3% | EKVX NSCLC 48.6% | UO-31 renal 41.6% | TK-10 renal 122% | ACHN renal 62.4% | A498 renal 94.9% | RPMI-8226 leukemia 43.3% | OVCAR-8 ovarian 13.4% | OVCAR-5 ovarian 154% | OVCAR-4 ovarian 32.9% | SK-OV-3 ovarian 69.3% | HS 578T breast 73.5% | NCI/ADR-RES ovarian 86.6%
active: SN12C renal -43.3% | CCRF-CEM leukemia 0.962% | MOLT-4 leukemia -22.3% | SR leukemia 6.83% | IGROV1 ovarian 1.26% | OVCAR-3 ovarian -0.915%

COc1ccc(-c2nc(N)ncc2Oc2ccccc2OC)c(O)c1
active: OVCAR-3 ovarian -4.77%
inactive: SK-MEL-2 melanoma 17.4% | EKVX NSCLC 40.1% | SN12C renal 48.7% | UO-31 renal 46% | TK-10 renal 55.9% | ACHN renal 43.5% | A498 renal 34.3% | CCRF-CEM leukemia 19.7% | MOLT-4 leukemia 26.9% | SR leukemia 27.9% | RPMI-8226 leukemia 25.7% | OVCAR-8 ovarian 35.6% | OVCAR-5 ovarian 60.2% | OVCAR-4 ovarian 75.7% | SK-OV-3 ovarian 24.8% | IGROV1 ovarian 48.7% | HS 578T breast 36.2% | NCI/ADR-RES ovarian 17.9%

CCCCCCCC(=O)SCC/C=C/[C@@H]1CC(=O)NCc2cccc(n2)C2=N[C@@](C)(CS2)C(=O)N[C@@H](C(C)C)C(=O)N1
inactive: SK-MEL-2 melanoma 18.1% | EKVX NSCLC 51.3% | SN12C renal 55.7% | UO-31 renal 50.8% | TK-10 renal 12% | ACHN renal 59.6% | CAKI-1 renal 82.3% | CCRF-CEM leukemia 44.9% | MOLT-4 leukemia 17.5% | SR leukemia 18.9% | RPMI-8226 leukemia 17.1% | OVCAR-8 ovarian 32.1% | OVCAR-5 ovarian 25.5% | OVCAR-4 ovarian 34.4% | SK-OV-3 ovarian 10.3% | IGROV1 ovarian 26% | OVCAR-3 ovarian 22% | HS 578T breast 26.2% | NCI/ADR-RES ovarian 86.7%

Nc1c(C(=O)c2ccccc2)sc2nc(-c3cccs3)ccc12
active: OVCAR-3 ovarian 9.4% | NCI/ADR-RES ovarian 3.97%
inactive: SK-MEL-2 melanoma 44.2% | EKVX NSCLC 60.8% | SN12C renal 44.9% | UO-31 renal 48.7% | TK-10 renal 56.7% | ACHN renal 54.3% | CAKI-1 renal 38.5% | CCRF-CEM leukemia 19.1% | SR leukemia 30.5% | RPMI-8226 leukemia 21.4% | OVCAR-8 ovarian 28.9% | OVCAR-5 ovarian 66.9% | OVCAR-4 ovarian 57.3% | SK-OV-3 ovarian 35.4% | IGROV1 ovarian 46.5% | HS 578T breast 34.3%

COc1ccc2c(CCCCC(c3ccccc3)c3ccccc3)c3[n+](cc2c1OC)CCc1cc2c(cc1-3)OCO2
active: SK-MEL-2 melanoma -70.4% | EKVX NSCLC -31.8% | SN12C renal -77.7% | UO-31 renal -42.1% | TK-10 renal -51% | ACHN renal -19.1% | CCRF-CEM leukemia 5.53% | MOLT-4 leukemia -20.7% | SR leukemia -35.8% | RPMI-8226 leukemia -33% | OVCAR-8 ovarian -54.8% | OVCAR-5 ovarian -13.4% | OVCAR-4 ovarian -80.2% | SK-OV-3 ovarian -9.34% | IGROV1 ovarian -52.1% | OVCAR-3 ovarian -89.6% | HS 578T breast -20.1%
inactive: CAKI-1 renal 16.6% | NCI/ADR-RES ovarian 68.5%

Cc1sc2c(c1C)c(=O)nc1c(-c3nc(-c4ccccc4)cs3)n[nH]n12
inactive: SK-MEL-2 melanoma 99.9% | EKVX NSCLC 80.1% | SN12C renal 100% | UO-31 renal 76.2% | TK-10 renal 145% | ACHN renal 97.1% | A498 renal 105% | CCRF-CEM leukemia 85.8% | MOLT-4 leukemia 85.7% | SR leukemia 90.5% | RPMI-8226 leukemia 93.8% | OVCAR-8 ovarian 99.8% | OVCAR-5 ovarian 109% | OVCAR-4 ovarian 106% | SK-OV-3 ovarian 89.6% | IGROV1 ovarian 96.9% | OVCAR-3 ovarian 96.4% | HS 578T breast 93.4% | NCI/ADR-RES ovarian 96.1%
